# Screening results: PubChem BioAssay, National Center for Advancing Translational Sciences (NCATS)
# Hits are enriched below; roughly 1.7% of the tested compounds scored in any of these assays.
# mIDH1 inhibitor – inhibitors of human mutant IDH1 R132H | IDH1-R132H enzyme, NADPH consumption, diaphorase/resazurin fluorescence | O75874 | hit rate 0.093% among 390,000 | Potency, µM (titrated, usually from 76.6 µM), for inactives: at the top dose activity change, negative = inhibition, most hits filed as inhibitors; also: % is scaled to controls: 0 for no effect and ±100 for the full control effect; nearly all actives have a fitted effect of over 65% in size
#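 IDH1-R132H (0.5 ug/mL dispensed) in pH 7.5 Tris buffer was preincubated 30 min with compound, then given a substrate mix of 0.016 mM NADPH and 2 mM alpha-KG for 80 min at room temperature; remaining NADPH was read by diaphorase/resazurin fluorescence.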
# Glioma ERSR ind – ER stress response induction in glioma. U87-MG GRP78 promoter luciferase reporter, 16 h. AID 602332. hit rate 0.02% among 420,000. Potency, µM, without a hit: at the highest dose activation, most hits filed as activators; also: series mostly up to about 76 µM; % of control where 0% means no effect; nearly all actives have a fitted effect of over 35% in size
#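 ERSR induction read as luciferase luminescence (Bright-Glo, 10 min at room temperature) in stably transfected human U87-MG glioma cells exposed to compounds for 16 h, using GRP78 as sensor.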
# 12-LOX inh – ALOX12 (human) lipoxygenase inhibition | P18054 | purified 12hLO, xylenol orange hydroperoxide absorbance | hit rate 1.1% among 580,000 | Potency, µM (titrated, usually from 108 µM), for the others: at the highest dose activity change, negative = inhibition, hits mostly inhibitors; also: % is scaled to controls: 0 for no effect and ±100 for the full control effect
#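 Purified human 12hLO at 150 nM in 25 mM Hepes, 0.01% Triton X-100, pH 7.0, preincubated 15 min at room temperature with compound. Reaction started with 40 uM arachidonic acid, 30 min at room temperature. Hydroperoxide measured by Fe-xylenol orange, 573/405 nm absorbance ratio.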
# Apoferritin bind – candidate novel general anesthetic via apoferritin binding. apoferritin/1-aminoanthracene competitive binding, fluorescence. Potency, µM (series often up to 77.5 µM), without a hit: at the top dose activity change, negative = displacement, usual class: inhibitors. hit rate 0.074% among 350,000. AID 485281; also: % is scaled to controls: 0 for no effect and ±100 for the full control effect; nearly all actives have a fitted effect of over 20% in size
# Target sequence (P02791 2-175 limits assumed): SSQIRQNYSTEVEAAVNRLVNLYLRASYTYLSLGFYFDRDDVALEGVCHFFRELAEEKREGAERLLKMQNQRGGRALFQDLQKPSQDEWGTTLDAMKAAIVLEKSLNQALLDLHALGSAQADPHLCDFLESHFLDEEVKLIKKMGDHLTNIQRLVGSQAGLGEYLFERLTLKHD
#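 Horse-spleen apoferritin (10 uM) was mixed with 50% saturated 1-aminoanthracene in PBS, exposed to compounds for 10 min at room temperature, and read for fluorescence (ex 380 nm, em 535 nm). Competitive displacement was fitted with a four-parameter Hill equation.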
# TrxR1 substrate – rat thioredoxin reductase 1 substrate activity; O89049; purified TrxR1 substrate turnover, NADPH consumption readout; Potency, µM (titrated, usually from 114 µM), for inactives: top-dose activity change, negative = substrate turnover; hit rate 0.01% among 390,000; AID 588456; also: % is scaled to controls: 0 for no effect and ±100 for the full control effect; nearly all actives have a fitted effect of over 50% in size
# Target sequence (O89049 whole entry, looked up): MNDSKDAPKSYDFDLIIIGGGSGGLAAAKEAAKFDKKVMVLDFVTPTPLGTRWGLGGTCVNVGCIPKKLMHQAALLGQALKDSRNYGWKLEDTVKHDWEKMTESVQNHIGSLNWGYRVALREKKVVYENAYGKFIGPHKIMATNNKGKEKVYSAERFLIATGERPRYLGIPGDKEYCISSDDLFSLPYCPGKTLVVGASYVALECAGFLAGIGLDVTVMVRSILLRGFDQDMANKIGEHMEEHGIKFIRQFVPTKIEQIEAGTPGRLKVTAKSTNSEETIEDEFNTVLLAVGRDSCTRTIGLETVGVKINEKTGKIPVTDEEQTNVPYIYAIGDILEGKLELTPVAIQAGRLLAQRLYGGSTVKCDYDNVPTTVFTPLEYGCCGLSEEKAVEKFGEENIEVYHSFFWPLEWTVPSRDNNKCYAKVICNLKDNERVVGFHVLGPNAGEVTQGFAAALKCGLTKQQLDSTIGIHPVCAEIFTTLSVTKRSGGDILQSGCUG
#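 Rat TrxR1, dispensed at 90 nM, was prereduced with 400 uM NADPH (final) for 5 min at ~22 deg C, then incubated with compound 15 min before 400 uM selenite. A first-read NADPH fluorescence drop versus no-compound background flagged substrates.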
# TrxR1 inh – inhibitors of rat thioredoxin reductase 1; AID 588453; O89049; hit rate 1% among 390,000; recombinant rTrxR1, NADPH fluorescence consumption, selenite substrate; Potency, µM (titrated, usually from 114 µM), without a hit: at the top dose activity change, negative = inhibition, most hits filed as inhibitors; also: % is scaled to controls: 0 for no effect and ±100 for the full control effect; nearly all actives have a fitted effect of over 65% in size
#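 Rat TrxR1 (90 nM in the dispensed reagent) was pre-reduced with 400 uM NADPH for 5 min at room temperature, then incubated with compound for 15 min. After 400 uM selenite was added, NADPH fluorescence (Ex 340/Em 450 nm) was followed for 8 min.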
# The depositor's hits bear a star; ? = inconclusive; / = not tested or not shown; ! = a repeat was not active; [ ] = dose if it differs, or a comment. Calls follow the shape of the dose curve; as a rule, active = well fitted curve in the direction sought with a large enough effect; inconclusive = small, poorly fitted or top-dose-only effect, or another doubt; inactive = no such curve, though single readings can be large; an effect the other way counts as inactive or inconclusive. Potency is read from the fitted curve at half-maximal effect.
SMILES,mIDH1 inhibitor,Glioma ERSR ind,12-LOX inh,Apoferritin bind,TrxR1 substrate,TrxR1 inh
CCCOc1cccc(-c2cc(C(=O)NNC(=S)NCC)c3ccccc3n2)c1,6%,-3%,25µM*,?,1%,2%
COC(=O)C1=C(C)NC(=O)NC1c1ccc(-c2ccc(Cl)cc2)o1 (centres undefined),-16%,1%,-25%,-8%,-7%,-6%[57.1 µM]
O=C(CCN1CCc2ccccc2C(c2ccccc2)C1)c1ccc2c(c1)OCCO2 (centres undefined),1%,-17%,?,-22%,-12%,1.1µM*
COc1ccccc1CNc1nc(NCc2ccc(C(C)C)cc2)c2sccc2n1,/,-10%,?,/,/,/
S=C(Nc1ccccn1)c1ccccn1,3%,-6%,4.5µM*,-7%,-7%,-1%[57.1 µM]
CCN(C(=O)COC(=O)/C=C/c1ccco1)C1CCCCC1,1%,0%,169%,/,-6%,35µM*
FC(F)(F)c1ccccc1Cc1c(-c2ccco2)nc2ccc(Br)cn12,/,-12%,35µM*,/,/,/
Cc1cc2nn(-c3ccc(F)cc3)nc2cc1NC(=O)c1ccc(OC(C)C)cc1,-1%,-4%,-22%,1%,93%,89µM*
Clc1ccccc1-c1ncc2ccccn12,10%,2%,22µM*,-23%,22%[57.1 µM],23%[57.1 µM]
C/C(=N\NC(=O)c1cc2c(s1)CCC(C)C2)c1ccncc1 (centres undefined),10%,5%,1.8µM*,-13%,-12%[57.1 µM],18%[57.1 µM]
Nc1c(-c2nc(-c3cccs3)no2)nnn1-c1cccc(F)c1,5%,-1%,-9%,0%,5%,15%
O=C1Nc2ccccc2SC(c2ccccc2)C1O (centres undefined),6%,-3%,13µM*,-4%,-6%,-26%
Cc1ccccc1Cn1cc(S(=O)(=O)c2ccc(Cl)cc2)c(=O)c2cc3c(cc21)OCO3,7%,-3%,?,-6%,4%,21%
OCC1(Cc2ccc(Cl)cc2)CCN(CCCc2ccccc2)CC1,-4%,-6%,3.2µM*,-14%,-5%[57.1 µM],1%[57.1 µM]
CN(C)c1nc(=NCc2ccco2)ss1,-5%,-13%,/,-11%,11%[57.1 µM],7%[2.29 µM]
O=C(NC(=S)NCCC1=CCCCC1)c1ccccc1Br,3%,3%,16µM*,?,1%,-10%
O=C1N2CCCC2CN1C1CCN(Cc2ccc3ccccc3c2)CC1 (centres undefined),/,/,5%,/,/,/
COc1coc(C(O)C[N+](=O)[O-])cc1=O (centres undefined),0%,-1%,-23%,-1%,5%,50µM*
COc1ccc(/C=C(/C(=O)c2cccs2)N2C=CC=CC2=C(C#N)C#N)cc1,-1%,-7%,-19%,-17%,2%,0.11µM*
O=C(NC(=S)Nc1ccc2c(c1)OCCO2)c1cccc(Br)c1,1%,-1%,28µM*,-21%,-1%,?
Cc1cc(O)c(C(=O)/C=C/c2ccc(Cl)cc2)c(=O)o1,-4%,-2%,7%,-2%,1%[57.1 µM],-20%[57.1 µM]
Cc1cc(C)c2c(N)c(C(=O)NN3CC(=O)N(c4cccc(Cl)c4)CC3=O)sc2n1,6%,-2%,0%,12%,25%[57.1 µM],13%[57.1 µM]
S=C(NCCc1ccccc1)Nc1ccc(Br)cc1,1%,2%,35µM*,-10%,-14%,-21%
Cc1cccc(NC(=S)NN=C2CCCC2)c1C,/,/,28µM*,/,/,/
Cc1c(Cl)cccc1NC(=S)Nc1ccccn1,2%,4%,?,-1%,11%[57.1 µM],24%[57.1 µM]
SMILES,mIDH1 inhibitor,Glioma ERSR ind,12-LOX inh,Apoferritin bind,TrxR1 substrate,TrxR1 inh
CCOc1ccc(N2C(=O)CC(Sc3n[nH]c(-c4ccccc4)n3)C2=O)cc1 (centres undefined),1%,3%,-29%,-6%,6%,6.3µM*
O=C(Nc1ccc2c(c1)C(=O)c1ccccc1-2)c1ccc2c(c1)OCO2,/,/,6%,/,/,/
CC(C)CCO[C@H]1COCCN(C(=O)c2ccccc2)C1,/,/,40%[176 µM],/,/,/
COC(=O)C1=C(C)N(Cc2ccccc2)C(=S)NC1c1cccc(OC)c1 (centres undefined),/,/,32µM*,/,/,/
COc1ccc(C(=O)N/N=C/c2ccc(N3CCOCC3)o2)cc1OC,-3%,-4%,-8%,-1%,-10%,28µM*
COc1ccc(/C=N/NC(N)=S)cc1OC(=O)c1cccc2ccccc12,-1%,0%,16µM*,-13%,8%[57.1 µM],22%[57.1 µM]
Cc1cccc(CN2CCc3c(sc4ncnc(N(C)C)c34)C2)c1,/,/,250%,/,/,/
COc1ccc(C(=O)COC(=O)CCc2ccc(-c3ccccc3)o2)cc1,/,/,7.9µM*,/,/,/
Cc1cc(C)n(CCC(=O)NCC2Cn3cccc3C(=O)N2Cc2ccccc2)n1 (centres undefined),/,/,30%,/,/,/
O=C(CSc1ccc(-c2ccco2)nn1)Nc1ccc(F)cc1F,10%,1%,6%,-16%,-4%,25µM*
CS(=O)(=O)c1ccc(C(=O)Nc2cc(S(C)(=O)=O)ccc2Cl)cc1,2%,-3%,-4%,7%,-2%,?
CCN(CC)CC(C)(C)C(=O)/C=C/c1ccc(/C=C/C(=O)C(C)(C)CN(CC)CC)cc1,1%,-13%,-19%,/,-11%,2µM*
CCNC(=O)N1C[C@@H](Oc2ccccc2)C[C@H]1C(=O)N1CCOCC1,/,/,21%,/,/,/
COc1ccc(C(=O)Cn2c(C)nc([N+](=O)[O-])c2Br)cc1,9%,-12%,?,4%,14%[57.1 µM],18µM*
Cc1ccccc1N1C(=O)c2sc3nc4c(c(=O)n3c2C1=O)CCC4,-1%,-2%,/,-22%,-9%,8.9µM*
O=C1Nc2cc(C(=O)NCCCN3CCCC3)ccc2S/C1=C/c1ccccc1F,9%,-6%,7%,-20%,1%,6%
O=C(/C=C/c1ccccc1)CCN1CCOCC1,4%,-14%,-12%,/,1%,0.56µM*
COc1nccnc1NS(=O)(=O)c1ccc(NC(=O)c2ccc(F)cc2)cc1,-4%,-4%,?,-8%,2%,17%
CCC(=O)Oc1ccc(C/C(=N\O)c2ccc(O)cc2O)o1,-1%,-1%,?,5%,10%,10µM*
COc1ccc(N2C(=O)CC(Sc3nc(C)c4cc(OC)ccc4n3)C2=O)cc1 (centres undefined),/,/,-6%,/,/,/
CCCc1nn2c(=O)c(C(c3ccc(C)cc3)c3c(O)nc4sc(CCC)nn4c3=O)c(O)nc2s1,-1%,-6%,?,-8%,-1%,-29%
